High-throughput results as filed in PubChem.
USP28 inh: human USP28 deubiquitinase inhibition; purified USP28, Ub-rhodamine cleavage fluorescence, 30 min; AID 1645857; Q96RU2; 47,000 compounds, 3% hits; inhibition, % at 25 µM
Target sequence (Q96RU2 whole entry, looked up): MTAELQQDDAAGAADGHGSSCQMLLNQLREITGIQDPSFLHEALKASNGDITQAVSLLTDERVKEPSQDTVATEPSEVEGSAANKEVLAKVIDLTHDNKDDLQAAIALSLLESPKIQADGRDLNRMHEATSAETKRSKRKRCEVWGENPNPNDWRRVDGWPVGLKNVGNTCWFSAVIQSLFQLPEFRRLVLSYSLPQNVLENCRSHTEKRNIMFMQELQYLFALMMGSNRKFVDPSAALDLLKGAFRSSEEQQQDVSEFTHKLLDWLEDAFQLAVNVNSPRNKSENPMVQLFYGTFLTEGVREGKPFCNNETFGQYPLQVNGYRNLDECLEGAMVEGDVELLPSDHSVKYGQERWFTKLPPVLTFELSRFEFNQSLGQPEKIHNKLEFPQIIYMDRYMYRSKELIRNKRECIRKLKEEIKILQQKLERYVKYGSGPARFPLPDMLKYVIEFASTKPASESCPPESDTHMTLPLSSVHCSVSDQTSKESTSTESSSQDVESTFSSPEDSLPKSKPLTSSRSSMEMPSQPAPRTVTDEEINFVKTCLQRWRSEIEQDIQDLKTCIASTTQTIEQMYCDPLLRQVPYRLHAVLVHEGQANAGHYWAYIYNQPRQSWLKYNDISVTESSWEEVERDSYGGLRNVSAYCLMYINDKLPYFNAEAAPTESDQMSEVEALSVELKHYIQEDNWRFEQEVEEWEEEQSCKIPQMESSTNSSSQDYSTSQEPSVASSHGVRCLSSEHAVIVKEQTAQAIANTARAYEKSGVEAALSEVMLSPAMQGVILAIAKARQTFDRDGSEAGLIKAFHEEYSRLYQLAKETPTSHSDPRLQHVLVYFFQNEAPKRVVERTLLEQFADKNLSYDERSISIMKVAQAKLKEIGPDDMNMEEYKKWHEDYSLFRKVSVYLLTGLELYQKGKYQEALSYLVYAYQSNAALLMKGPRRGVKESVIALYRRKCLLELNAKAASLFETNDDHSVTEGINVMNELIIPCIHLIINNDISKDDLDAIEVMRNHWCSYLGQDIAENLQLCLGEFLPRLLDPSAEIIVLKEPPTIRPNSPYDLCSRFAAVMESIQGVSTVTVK
USP30 block: inhibitors of human USP30 deubiquitinase | inhibition, % at 25 µM | AID 1645860 | Q70CQ3 | purified USP30, Ub-rhodamine cleavage fluorescence | 47,000 compounds, 5.3% hits
* = called active by the depositor; i = inactive. Shown are actives, neighbours in structure and some others; about 7% of the full set was active somewhere. Rule as the data show it: active = inhibition above about 30%; inactive = the rest.

SMILES | USP28 inh | USP30 block
CC(=O)c1cccc(NC(=O)c2ccc3c(c2)CCN3C(=O)C2CC2)c1 | 23.4 | -16.7
C[C@@H](C(=O)NCc1ccc2c(c1)OCO2)N1C(=O)N2CCc3c([nH]c4ccccc34)[C@@]2(C)C1=O | 14.7 | 32.9*
O=C(Cc1ccc(Cl)cc1)NCC(c1ccc2c(c1)OCO2)N1CCCC1 (stereo not given) | -5.5 | -1.6
O=[N+]([O-])c1cccc(-c2csc(-c3ccc4c(c3)OCO4)n2)c1 | 4.3 | 14.1
O=[N+]([O-])c1ccc(NCc2ccc(-c3cccs3)s2)nc1 | 65.0* | -14.8
Cc1cccc(NC(=O)Nc2nnc(CC(=O)NCc3ccccc3)s2)c1C | 9.9 | 5.1
CC1=C(c2ccccc2)S(=O)(=O)N(CC(=O)Nc2cccc(Cl)c2)C1=O | 25.7 | 34.9*
CCOc1ccccc1C(=O)N1C[C@H]2NC(=O)c3ccccc3C(=O)[C@@]2(C)C1 | 7.7 | 19.0
CCOC(=O)c1ccccc1NC(=O)CSc1ccc2nnc(CCNS(=O)(=O)c3ccc(C)cc3)n2n1 | 8.9 | 30.9*
Cc1cccc(NC(=O)Cn2cnc3c(c(C)c(C)n3-c3ccccc3)c2=O)c1 | 6.5 | -0.4
O=C(CN1CCN(Cc2ccc3c(c2)OCO3)CC1)Nc1ccc(Cl)cc1C(=O)c1ccccc1 | 7.8 | -7.7
O=C(Cn1c(=O)n(CCC(=O)N2CCc3ccccc3C2)c(=O)c2ccccc21)NCCC1=CCCCC1 | 11.4 | 27.8
CC(=O)Nc1ccc(-n2cnc(C(=O)N3CCC(C)CC3)c2)nc1 | -7.8 | 2.6
COc1ccc2c(C)cc(SCC(=O)Nc3nsc(-c4ccc(C)cc4)n3)nc2c1 | 54.9* | 82.2*
Nc1ncnc(N2CC(=O)N(CCc3ccccc3)C(=O)C2)c1[N+](=O)[O-] | -220.8 | i
Cc1ccc(S(=O)(=O)N(C)c2ccc(OCC(=O)Nc3cc(C)nn3-c3ccccc3)cc2)cc1 | 6.8 | 14.2
CCCC(C(=O)NC1CCCC1)N(CC1CCCO1)C(=O)Cn1nnc(-c2ccc(OC)c(OC)c2)n1 (stereo not given) | -9.7 | -6.4
COc1cc(NC(=O)c2cc(-c3ccncc3)n(-c3ccccc3)n2)cc(OC)c1 | 39.5* | 11.4
c1ccc2c(c1)nc1n2CCCN(Cc2ccncc2)C1 | -16.4 | -35.2
N#C/C(=C/c1sc(N2CCOCC2)nc1-c1ccccc1)c1ccccn1 | -258.0 | i
COc1ccccc1-c1nc2c3c(C)c(C)n(Cc4cccnc4)c3ncn2n1 | 51.4* | -23.6
COc1ccc(-c2c(NC(=O)c3cc(F)cc(F)c3)n[nH]c2C)cc1OC | 12.6 | 27.4
CC(=O)CSc1nnc(-c2cnn(-c3ccccc3)c2N)o1 | -1.6 | 0.6
Cc1nc(-c2noc3ccc(C(=O)Nc4cccnc4)cc23)cs1 | -0.5 | 72.5*
O=C(/C=C/c1ccc(F)cc1)N1CCC(Cc2ccccc2)CC1 | 32.7* | 51.4*
SMILES | USP28 inh | USP30 block
COc1ccc(NC(=O)COc2ccccc2-c2nnc(-c3ccccc3)o2)cc1 | 8.3 | 32.6*
N#Cc1cccc(NC(=O)c2ccc(OCc3ccccc3)cc2)c1 | 7.6 | 12.5
Cn1ncc2ccc(C(=O)NC3CC3)cc21 | -18.8 | -19.4
Cc1ccccc1NC(=O)Cc1nnc2c(-c3nc(C4CC4)no3)cccn12 | -3.3 | -6.3
COc1ccc(/C=C/C(=O)Nc2nc3n(n2)C(c2ccccc2)CC(=O)N3)cc1 (stereo not given) | 3.4 | 30.9*
CCC(C)[C@H](NC(=O)[C@H](C(C)C)N1C(=O)N2CCc3c([nH]c4ccccc34)[C@@]2(C)C1=O)C(=O)NC1CCCC1 (stereo not given in full) | 12.4 | 31.7*
Cc1ccc(NC(=O)c2cc(-c3ccncc3)n[nH]2)c(Cl)c1 | 60.0* | 82.8*
Cc1ccc(N2C(=O)[C@H]3[C@@H](C2=O)[C@]2(C(=O)Nc4c(C)cc(C)cc42)N2CCC[C@@H]32)c(Br)c1 | -132.4 | -453.7
CCc1noc(-c2ccc(=O)n(CC(=O)Nc3ccccc3)c2)n1 | 14.1 | 37.7*
Cc1ccccc1CNS(=O)(=O)c1cc(-c2[nH]ncc2C(=O)N(C)C)oc1C | -15.0 | -24.9
O=C(NC1CC1)c1cccn1Cc1noc(-c2ccc(Cl)cc2)n1 | 4.6 | 16.6
Cc1ccc(NC(=O)c2cc(CN3CCCC3)on2)cc1C | 4.8 | -24.3
NC(=O)c1nc2c(s1)CCN(C(=O)Nc1ccccc1)CC2 | 6.5 | 6.1
O=C(Cn1c(CN2CCOCC2)nc2ccccc2c1=O)NCc1ccc(Cl)cc1 | -5.7 | -13.5
O=C(NC1CC1)c1cc(-c2cccnc2)n(-c2ccccc2)n1 | 16.2 | 30.8*
O=C(OCC(=O)N1CCCc2ccccc21)c1c(F)cccc1Cl | 23.7 | 30.8*
COc1cc2c(cc1OC)C(COc1ccc3c(C)cc(=O)oc3c1)N(C(=O)C1CC1)CC2 (stereo not given) | -3.6 | 0.6
CCOc1ccc(NC(=O)COc2ccccc2OC)c2cccnc12 | -6.0 | -26.9
COCc1cc(Sc2ccc(OC)cc2)nc(-c2ccccc2)n1 | 0.5 | 2.7
O=C(Cn1c(CNC(=O)c2ccccc2)nc2ccccc21)Nc1ccc(F)cc1 | 37.0* | 78.5*
COc1ccc(-c2noc([C@@H]3CCCN3C3CCN(C(C)=O)CC3)n2)cn1 | -13.4 | -27.6
O=C(Cn1c(=O)nc(-c2ccccc2)c2ccccc21)NCc1ccc2c(c1)OCO2 | 31.1* | 8.9
O=C(NCCn1cnc2cc(C(=O)N3CCCC3)ccc21)Nc1ccc(F)cc1 | 5.7 | 13.1
CCOc1cc2[nH]c(=O)n(Cc3cccnc3)c(=O)c2cc1OCC | 7.2 | 32.9*
O=C(Cn1c(COc2ccccc2)nc2ccccc21)Nc1cc(Cl)cc(Cl)c1 | 12.1 | 30.6*
SMILES | USP28 inh | USP30 block
O=C(COC(=O)c1cc2c(s1)CCC2)c1ccc2[nH]c(=O)[nH]c2c1 | 65.6* | 2.1
Cc1cccc(CN2C(=O)N(Cc3ccccc3)S(=O)(=O)c3ccccc32)c1 | 15.2 | 33.9*
Cc1ccc(C(=O)Nc2nccnc2C(=O)NCc2ccccc2F)cc1 | -1.5 | -9.4
O=C(CN(c1ccc(F)cc1)S(=O)(=O)c1ccccc1)N1CCC(Cc2ccccc2)CC1 | 10.9 | 23.8
O=C(N[C@@H](Cc1ccccc1)C(=O)NCc1ccncc1)c1cccnc1 | 13.1 | 24.9
O=S(=O)(c1ccc(F)cc1)N1CCCC(c2nnc3ccccn23)C1 (stereo not given) | -7.9 | -25.9
Cc1cc(C)nc(NC(=O)c2ccco2)n1 | -5.2 | 0.4
Cn1nc(-c2ccccc2)c(CO)c1Sc1ccccc1Cl | 8.0 | 6.0
COc1ccc(CNC(=O)C2CCCN(S(=O)(=O)Cc3ccccc3Cl)C2)cc1 (stereo not given) | -12.8 | 14.0
